Reference: PubChem BioAssay (EPA / NIEHS)
Records with an inconclusive call do not appear. Calls of active or inactive are those of the source. How the source made its calls: active means hit-call score of the fitted dose curve at least 0.9, where 1 is the maximum; inconclusive means response in the unintended direction; inactive means score below 0.9.

target: rat Monoamine Oxidase, MAO-B, Peripheral (MAOBP), Maob (gene 25750) (UniProt P19643); assay: NVS_ENZ_rMAOBP: NovaScreen (NVS) Enzymatic Assay for rat Monoamine Oxidase, MAO-B, Peripheral (MAOBP) (AID 2283242)
Sequence (P19643 whole entry, looked up): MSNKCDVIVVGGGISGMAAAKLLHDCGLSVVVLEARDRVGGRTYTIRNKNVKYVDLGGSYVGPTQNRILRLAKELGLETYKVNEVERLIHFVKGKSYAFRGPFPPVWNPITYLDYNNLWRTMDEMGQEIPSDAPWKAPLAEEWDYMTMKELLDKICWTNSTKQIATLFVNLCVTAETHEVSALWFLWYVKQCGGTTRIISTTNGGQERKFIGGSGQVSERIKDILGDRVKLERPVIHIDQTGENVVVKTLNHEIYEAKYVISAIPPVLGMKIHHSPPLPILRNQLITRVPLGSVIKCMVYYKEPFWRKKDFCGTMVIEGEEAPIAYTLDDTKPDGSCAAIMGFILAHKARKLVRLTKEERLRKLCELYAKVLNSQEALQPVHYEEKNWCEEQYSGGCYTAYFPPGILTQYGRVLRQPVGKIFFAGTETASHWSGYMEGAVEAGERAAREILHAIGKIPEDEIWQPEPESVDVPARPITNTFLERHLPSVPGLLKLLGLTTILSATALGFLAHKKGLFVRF
Method: NVS_ENZ_rMAOBP is a biochemical, single-readout assay that uses extracted gene-proteins from Rat brain in a tissue-based cell-free assay. Measurements were taken 1.17 hours after chemical dosing in a 96-well plate.NVS_ENZ_rMAOBP is one of one assay component(s) measured or calculated from the NVS_ENZ_rMAOBP assay. It is designed to make measurements of enzyme activity, a form of enzyme reporter, as detected with scintillation counting signals by Lysate-based radiodetection technology.Data from the assay component NVS_ENZ_rMAOBP was analyzed into 1 assay endpoint. This assay endpoint, NVS_ENZ_rMAOBP, was analyzed in the positive analysis fitting direction relative to DMSO as the negative control and baseline of activity. Using a type of enzyme reporter, loss-of-signal activity can be used to understand changes in the enzymatic activity as they relate to the gene Maob. Furthermore, this assay endpoint can be referred to as a primary readout, because this assay has produced multiple assay endpoints where this one serves a enzymatic activity function. To generalize the intended target to other relatable targets, this assay endpoint is annotated to the oxidoreductase intended target family, where the subfamily is monoamine oxidase.
Binding assays used specific radioligands (tritiated, iodinated) with non-radioactive competitive displacement ligands in agonist or antagonist protocols (as indicated) and various reference compounds and inhibitors to titrate specific binding to receptors and transporters. Most enzyme assays (CYPs, kinases, phosphatases, proteases, HDACs) used recombinant protein and specific substrates (fluorescence mostly, some colorimetric and radioactive) and inhibitors, followed by a biochemical separation of substrate and product. All assays for the biochemical HTS were initially run in duplicate at a single concentration (10 uM for CYP450 assays and 25 uM for all others). Assay-chemical combinations meeting a pre-defined threshold (e.g., 30% inhibition and other criteria defined below) were then run in singleton concentration-response format with maximum concentration of 20 uM for CYPs and 50 uM for all others. Each assay was run with positive and negative controls, and concurrent controls on every plate. The follow-up (secondary) screen tested active chemical-pairs in concentration series, as well as a few additional assays not tested in the primary screen, some selected negative inactives, and several cases re-run in the concentration series for confirmatory purposes.

| SMILES | outcome | AC50 |
| --- | --- | --- |
| CC(C)(O)c1cnn2c(-c3ccc(F)c(-c4c(F)cccc4C#N)c3)cnc2n1 | inactive |  |
| Nc1ccc(N=Nc2ccccc2)cc1 | inactive |  |
| ClC1=C(Cl)[C@]2(Cl)[C@H]3[C@H]([C@@H]4C=C[C@H]3C4)[C@@]1(Cl)C2(Cl)Cl | inactive |  |
| Cn1cc(-c2ccccc2)c(=O)c(-c2cccc(C(F)(F)F)c2)c1 | inactive |  |
| [Cl-].[Cl-].[Hg+2] |  | 9.04 µM (active) |
| CN(C)c1ccc(C(=O)c2ccc(N(C)C)cc2)cc1 |  | 18.6 µM (active) |
| CCOC(=O)[C@]1(c2ccccc2)Oc2ccccc2[C@@H]1N |  | 2.44 µM (active) |
| Cc1cc(N=Nc2ccccc2C)ccc1N | inactive |  |
| Clc1ccc(Cl)c(Cl)c1 | inactive |  |
| CO[C@@H]1[C@H](OC(=O)NC(=O)CCl)CC[C@]2(CO2)[C@H]1[C@@]1(C)O[C@@H]1CC=C(C)C | inactive |  |
| Nc1cc(Cl)cc(C(=O)O)c1Cl | inactive |  |
| CC(C)COC(=O)c1ccccc1C(=O)OCC(C)C | inactive |  |
